Avidin fluor = compound fluoresces at 488/530 nm on avidin beads | compound fluorescence 488/530 nm, flow cytometry; active compounds read high | fluorescence (KMESF) at 10 µM | hit rate 0.38% among 220,000; in the data active = fluorescence above about 47
RGS7-Gao = human RGS7-Galphao interaction regulation; binding response (% of control), % at 10 µM; Multiplexed bead flow cytometry, RGS7-Galphao binding; actives lie on both sides; P09471; hit rate 0.35% among 220,000; in the data active = binding response below about 49% or above about 150%; inconclusive = no clear call, values can overlap the other calls; inactive = in between;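 also: fluorescent Galphao held in activated GDP-AlF4 state binding bead-coupled RGS7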
Target sequence (P09471 whole entry, looked up): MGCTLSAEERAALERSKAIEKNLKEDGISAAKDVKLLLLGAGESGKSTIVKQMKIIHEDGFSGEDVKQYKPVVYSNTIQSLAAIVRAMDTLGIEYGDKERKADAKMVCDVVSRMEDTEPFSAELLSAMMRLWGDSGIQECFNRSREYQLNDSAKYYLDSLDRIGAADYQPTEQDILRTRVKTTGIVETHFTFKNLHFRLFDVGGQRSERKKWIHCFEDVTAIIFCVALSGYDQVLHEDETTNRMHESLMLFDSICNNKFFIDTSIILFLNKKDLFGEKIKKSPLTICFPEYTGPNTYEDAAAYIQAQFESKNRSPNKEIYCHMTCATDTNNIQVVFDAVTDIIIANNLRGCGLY
RGS16-Gao HTS = modulates binding between human RGS16 and Galphao; AID 1441; bead-based flow cytometry RGS16-Galphao binding, fluorescence; actives lie on both sides; hit rate 0.38% among 220,000; binding response (% of control), % at 10 µM; call rule not given here;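 also: Galphao activated by GDP with aluminum fluoride before binding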
Target sequence (O15492 whole entry, looked up): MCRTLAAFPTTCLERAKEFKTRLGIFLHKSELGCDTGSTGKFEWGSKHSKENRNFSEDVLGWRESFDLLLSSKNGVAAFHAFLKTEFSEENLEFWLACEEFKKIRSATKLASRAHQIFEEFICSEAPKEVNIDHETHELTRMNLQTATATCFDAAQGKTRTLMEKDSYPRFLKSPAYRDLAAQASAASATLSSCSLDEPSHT
Target sequence (P09471 whole entry, looked up): as the sequence (P09471 whole entry, looked up) above
GSH fluor = compound fluoresces at 488/530 nm on GSH beads; fluorescence (KMESF) at 10 µM; GSH beads flow cytometry, compound fluorescence 488/530 nm; active compounds read high; hit rate 0.25% among 190,000; in the data active = fluorescence above about 89;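 also: glutathione beads carrying GST-tagged Bcl family fusion proteins plus one bare bead set; values are compound well signal with DMSO vehicle wells as background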
RGS8-Gao reg = modulates binding of RGS8 to human Galphao | P09471 | multiplexed bead flow cytometry; actives lie on both sides | response (percent of control binding), % at 10 µM | hit rate 0.34% among 220,000 | AID 1423; in the data active = response below about 60% or above about 140%; inactive = in between;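 also: Galphao activated as the GDP aluminium fluoride complex binding bead-coupled RGS8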
RGS4-Gao reg = modulates binding of RGS4 to human Galphao. hit rate 0.33% among 220,000. Multiplexed bead flow cytometry; actives lie on both sides. AID 1415. binding response (% of control), % at 10 µM. P09471; in the data active = binding response below about 49% or above about 150%; inactive = in between;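 also: fluorescent Galphao activated with aluminum fluoride binding bead-coupled RGS4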
Starred values were filed as active, the others as inactive; [ ] = dose if it differs, or a comment. Rows were chosen to be rich in hits. Some 1.2% of all compounds tested hit in one or more screens of this group.

`Cc1ccc(-c2nn(C)c(=O)c3ccccc23)cc1CN1CCCCC1` gave Avidin fluor 4, RGS7-Gao inconclusive, RGS16-Gao HTS 95, RGS8-Gao reg 99 and RGS4-Gao reg 94.
Cc1cnc(C(=O)OCc2ccc(COC(=O)c3cnc(C)cn3)cc2)cn1 was read as Avidin fluor 69*, RGS7-Gao inconclusive, RGS16-Gao HTS 93, GSH fluor 7, RGS8-Gao reg 100 and RGS4-Gao reg 104.
`COC(=O)c1ccccc1NC(=O)CN(C)S(=O)(=O)c1cc(C)ccc1OC` gave Avidin fluor 8, RGS7-Gao 107, RGS16-Gao HTS 106, GSH fluor 5, RGS8-Gao reg 105 and RGS4-Gao reg 108.
`COc1ccccc1NS(=O)(=O)c1cccc(C(=O)NCc2ccco2)c1` gave Avidin fluor 5, RGS7-Gao 97, RGS16-Gao HTS 103, GSH fluor 19, RGS8-Gao reg 102 and RGS4-Gao reg 101.
`CCOc1cccc(C(=O)Nc2cccc(-c3nnc(-c4ccc(C)cc4)o3)c2)c1` gave Avidin fluor 46, RGS7-Gao 143, RGS16-Gao HTS 341, GSH fluor 24, RGS8-Gao reg 109 and RGS4-Gao reg 151*[activator].
Screening CCC(C(=O)N1CCN(c2ccccn2)CC1)n1nc(C)n2c(cc3occc32)c1=O (stereo unspecified) returned Avidin fluor 39, RGS7-Gao 100, RGS16-Gao HTS 101, GSH fluor 27, RGS8-Gao reg 100 and RGS4-Gao reg 102.
`COc1cc(OC)c(-c2nc3c[n+](CC(=O)c4ccccc4)ccc3n2C)cc1OC` gave Avidin fluor 8, RGS7-Gao 101, RGS16-Gao HTS 87, GSH fluor 36, RGS8-Gao reg 98 and RGS4-Gao reg 102.
For Cc1oc2c(O)c(O)ccc2c(=O)c1-c1cnn(-c2ccccc2)c1 the results were Avidin fluor 11, RGS7-Gao 46*, RGS16-Gao HTS 35, GSH fluor 4, RGS8-Gao reg 67 and RGS4-Gao reg 43*.
For CSc1nnc(-c2sccc2OCc2ccc(C)cc2)n1C the results were Avidin fluor 10, RGS7-Gao 103, RGS16-Gao HTS 99, GSH fluor 25, RGS8-Gao reg 103 and RGS4-Gao reg 103.
Screening Cn1c(-c2ccc(F)cc2)cnc1NCc1cc2c(cc1[N+](=O)[O-])OCO2 returned Avidin fluor 15, RGS7-Gao 104, RGS16-Gao HTS 110, GSH fluor 9, RGS8-Gao reg 104 and RGS4-Gao reg 103.
COc1ccc(N=C/C=C2/C=C(c3ccccc3)OC(C)(C)O2)cc1 was read as Avidin fluor 9, RGS7-Gao 107, RGS16-Gao HTS 107, GSH fluor 9, RGS8-Gao reg 105 and RGS4-Gao reg 104.
For COc1cc(/C=N\Nc2ccc([N+](=O)[O-])cc2)ccc1OCC(=O)Nc1ccc(C)c(C)c1 the results were Avidin fluor 61*, RGS7-Gao 95, RGS16-Gao HTS 103, GSH fluor 13, RGS8-Gao reg 100 and RGS4-Gao reg 92.
Screening COC1=C(OC)c2ccccc2C(C(=O)O)N/C1=C(/C)Nc1ccncc1 (stereo unspecified) returned Avidin fluor 9, RGS7-Gao 102, RGS16-Gao HTS 102, GSH fluor 267*, RGS8-Gao reg 101 and RGS4-Gao reg 101.
For COCCn1c(SCC(=O)NC(=O)NC(C)C)nc2ccccc21 the results were Avidin fluor 51*, RGS7-Gao 102, RGS16-Gao HTS 100, GSH fluor 17, RGS8-Gao reg 100 and RGS4-Gao reg 100.
`O=C1CCCC(O)=C1C1C2=C(CCCC2=O)OC2=C1C(=O)CCC2` gave Avidin fluor 12, RGS7-Gao 104, RGS16-Gao HTS 122, GSH fluor 15, RGS8-Gao reg 107 and RGS4-Gao reg 106.
S=C(NCc1ccccc1)N1CCCCC1 was read as Avidin fluor 10, RGS7-Gao 89, RGS16-Gao HTS 89, GSH fluor 19, RGS8-Gao reg 93 and RGS4-Gao reg 90.
`Cc1onc(-c2ccccc2)c1C(=O)Nc1ccncc1` gave Avidin fluor 50*, RGS7-Gao 109, RGS16-Gao HTS 104, GSH fluor 12, RGS8-Gao reg 101 and RGS4-Gao reg 100.
`COc1cc(OC)c(OC)cc1/C=N/N(C)c1ccccc1` gave Avidin fluor 54*, RGS7-Gao 134, RGS16-Gao HTS 148, GSH fluor 33, RGS8-Gao reg 108 and RGS4-Gao reg 148.
Screening COc1ccc2c(c1OC)C(=O)N(c1ccc(C)cc1)C2 returned Avidin fluor 7, RGS7-Gao inconclusive, RGS16-Gao HTS 99, RGS8-Gao reg 102 and RGS4-Gao reg 97.
Screening Cc1ccccc1CSCC(=O)NC(=O)NCc1ccco1 returned Avidin fluor 6, RGS7-Gao 92, RGS16-Gao HTS 104, GSH fluor 261*, RGS8-Gao reg 101 and RGS4-Gao reg 91.
Screening CCOC(=O)/C(C#N)=C(C)/C=C1\Sc2ccccc2N1CC returned Avidin fluor 70*, RGS7-Gao 131, RGS16-Gao HTS 97, GSH fluor 8, RGS8-Gao reg 93 and RGS4-Gao reg 106.
Cc1ccc2cc(CCNS(=O)(=O)c3ccc(F)cc3)c(=O)[nH]c2c1 was read as Avidin fluor 7, RGS7-Gao 95, RGS16-Gao HTS 99, GSH fluor 23, RGS8-Gao reg 98 and RGS4-Gao reg 96.
CCOc1ccc2nc3c(cc2c1)CN(CCOC)C(=NC)S3 was read as Avidin fluor 5, RGS7-Gao 105, RGS16-Gao HTS 108, GSH fluor 114*, RGS8-Gao reg 100 and RGS4-Gao reg 99.
`CN1CCC(N(C)C(=O)CCc2nc3ccccc3n2-c2ccccc2)CC1` gave Avidin fluor 12, RGS7-Gao 97, RGS16-Gao HTS 100, GSH fluor 16, RGS8-Gao reg 99 and RGS4-Gao reg 96.
O=C(Nc1nnc(-c2ccc3c(c2)OCCO3)o1)C1CCCCC1 was read as Avidin fluor 8, RGS7-Gao inconclusive, RGS16-Gao HTS 99, GSH fluor 16, RGS8-Gao reg 101 and RGS4-Gao reg 99.
`CCCn1cc(S(=O)(=O)CC(=O)Nc2ccc(OC)cc2OC)c2ccccc21` gave Avidin fluor 5, RGS7-Gao 92, RGS16-Gao HTS 93, GSH fluor 130*, RGS8-Gao reg 95 and RGS4-Gao reg 84.
Screening O=C(c1ccccc1)c1ccc(OCCOCCN2CCN(Cc3ccccc3)CC2)cc1 returned Avidin fluor 8, RGS7-Gao 103, RGS16-Gao HTS 104, GSH fluor 18, RGS8-Gao reg 100 and RGS4-Gao reg 102.
Screening CCCC(=O)NCCCCNC(=O)CCC returned Avidin fluor 9, RGS7-Gao 99, RGS16-Gao HTS 74, GSH fluor 36, RGS8-Gao reg 96 and RGS4-Gao reg 100.

Screening data (PubChem)
